± gives the standard deviation.
Columns and labels:
Settings in all cases: modulator concentration 10 µM
[1] = system: RAW-Dual (murine macrophage reporter line); assay: NF-kB reporter (SEAP) activity fold change vs agonist alone; higher = enhanced NF-kB activity
Outline: (§1)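 In 384-well plates holding 50 000 RAW-Dual murine macrophage reporter cells per well, compound at 10 μM final was pre-incubated for 1 hour at 37 °C, after which a PRR agonist was added overnight. Supernatant SEAP read with QUANTI-Blue at 620 nm absorbance reported NF-κB, and Lucia luciferase read with QUANTI-Luc luminescence reported IRF. Fold change values come from dividing each reporter signal by the mean of agonist-only control wells on the same plate, averaged over replicate plates with propagated errors.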

[2] = system: RAW-Dual (murine macrophage reporter line); assay: IRF reporter (Lucia luciferase) activity fold change vs agonist alone; higher = enhanced IRF activity
Outline: as §1

[3] = system: RAW-Dual (murine macrophage reporter line); assay: viability score (confluency relative to resting cells, overnight) (fraction); higher = more viable, active = viable (0.7 or more)
Outline: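 RAW-Dual macrophages in 384-well plates were exposed overnight to compound at 10 μM final. Confluency was imaged with IncuCyte, and two confluency masks were generated with IncuCyte software over all imaged wells. The viability score is confluency expressed relative to resting cells. Compounds were called viable if both masks exceeded 70% of resting cells.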

[4] = agonist: CpG ODN 1826 0.5 ug/mL

Row | SMILES | NF-kB reporter [1, 4] | NF-kB reporter ([1]; agonist: LPS 0.1 ug/mL) | NF-kB reporter ([1]; agonist: MPLA […]) | IRF reporter ([2]; agonist: 3'3'-cGAMP 10 ug/mL) | IRF reporter ([2]; agonist: LPS 0.1 ug/mL) | IRF reporter ([2]; agonist: MPLA […]) | viability score [3]
1 | COc1ccc(CNCCc2c[nH]c3ccccc23)cc1C | 0.373 ± 0.058 | 0.574 ± 0.054 | 1.22 ± 0.06 | 0.782 ± 0.08 | 1.04 ± 0.052 | 2.55 ± 0.19 | 0.154 (inactive)
2 | COc1ccc(CN2CCNCC2)c(OC)c1OC.Cl.Cl | 1.26 ± 0.18 | 1.06 ± 0.16 | 1.45 ± 0.53 | 0.921 ± 0.042 | 1.29 ± 0.28 | 1.27 ± 0.13 | 0.989 (active)
3 | c1cc2c(cc1C1OCC3C(c4ccc5c(c4)OCO5)OCC13)OCO2 (centres undefined) | 0.745 ± 0.22 | 1.16 ± 0.058 | 1.1 ± 0.082 | 0.841 ± 0.041 | 1.22 ± 0.17 | 1.24 ± 0.12 | 1 (active)
4 | CC(=O)OC1CCC2(C)C(=CCC3C4CCC(=O)C4(C)CCC32)C1 (centres undefined) | 0.92 ± 0.084 | 0.901 ± 0.076 | 0.863 ± 0.092 | 0.969 ± 0.031 | 1.08 ± 0.095 | 1.15 ± 0.13 | 1 (active)
5 | CC(=O)Oc1ccc(C=Cc2cc(OC(C)=O)cc(OC(C)=O)c2)cc1 | 1.12 ± 0.069 | 1.15 ± 0.073 | 1.12 ± 0.092 | 0.87 ± 0.029 | 0.953 ± 0.088 | 0.896 ± 0.093 | 1 (active)
6 | CN1C(=O)NC(=O)C(=Cc2ccc([N+](=O)[O-])s2)C1=O | 1.12 ± 0.12 | 1.08 ± 0.07 | 1.05 ± 0.036 | 0.895 ± 0.098 | 0.925 ± 0.12 | 0.914 ± 0.19 | 1 (active)
7 | COc1ccc(CNCCc2c[nH]c3ccccc23)c(OC)c1C | 0.258 ± 0.021 | 0.924 ± 0.076 | 2.6 ± 0.15 | 1.4 ± 0.048 | 3.32 ± 0.42 | 2.88 ± 0.25 | 0.178 (inactive)
8 | COc1cc(C2c3cc4c(c(O)c3CC3COC(=O)C32)OCO4)cc(OC)c1OC (centres undefined) | 2.38 ± 0.14 | 1.31 ± 0.086 | 2.08 ± 0.14 | 0.0984 ± 0.0043 | 1.75 ± 0.2 | 1.92 ± 0.17 | 0.735 (active)
9 | O=C1NC(=O)N(c2ccccc2F)C(=O)C1=Cc1ccc(OCc2ccc([N+](=O)[O-])cc2)c(Cl)c1 | 0.917 ± 0.072 | 1.03 ± 0.068 | 0.894 ± 0.057 | 0.916 ± 0.049 | 1.22 ± 0.15 | 1.02 ± 0.065 | 1.01 (active)
10 | CCCC(=O)c1ccc(N2CCNCC2)c(F)c1 | 0.404 ± 0.023 | 1.12 ± 0.069 | 0.961 ± 0.082 | 0.861 ± 0.043 | 1.4 ± 0.14 | 1.66 ± 0.18 | 0.951 (active)
11 | Cc1cccc(-n2c(C)nc3ccccc3c2=O)n1 | 0.88 ± 0.052 | 0.827 ± 0.1 | 0.949 ± 0.039 | 1.02 ± 0.041 | 1.02 ± 0.054 | 0.935 ± 0.19 | 0.998 (active)
12 | CCCCCn1c(=O)c(C(=O)NCc2cccnc2)c(O)c2ccccc21 | 1.13 ± 0.086 | 1.25 ± 0.085 | 0.997 ± 0.062 | 1.02 ± 0.04 | 1.31 ± 0.087 | 1.34 ± 0.12 | 0.989 (active)
13 | CN1C(=O)NC(=O)C(=Cc2ccc([N+](=O)[O-])o2)C1=O | 0.875 ± 0.069 | 1.06 ± 0.083 | 1 ± 0.12 | 0.92 ± 0.066 | 1.24 ± 0.14 | 0.961 ± 0.061 | 1.02 (active)
14 | Clc1cccc(CNCCc2c[nH]c3ccccc23)c1 | 0.317 ± 0.028 | 0.978 ± 0.11 | 0.992 ± 0.099 | 1.13 ± 0.028 | 2.3 ± 0.24 | 1.7 ± 0.26 | 0.258 (inactive)
15 | COc1cc(CNCCc2c[nH]c3ccccc23)cc(OC)c1O | 0.642 ± 0.052 | 0.811 ± 0.12 | 1.04 ± 0.096 | 0.93 ± 0.043 | 1.44 ± 0.11 | 1.56 ± 0.15 | 1 (active)
16 | Br.CN1C2CC(OC(=O)C(CO)c3ccccc3)CC1C1OC12 (centres undefined) | 1.32 ± 0.32 | 0.999 ± 0.051 | 1.01 ± 0.074 | 1 ± 0.034 | 1.19 ± 0.13 | 1.19 ± 0.13 | 0.985 (active)
17 | CCN(CC)CCOC(=O)C(O)(c1ccccc1)c1ccccc1.Cl | 1.16 ± 0.16 | 1.04 ± 0.41 | 0.923 ± 0.066 | 1.38 ± 0.043 | 1.03 ± 0.3 | 1.44 ± 0.11 | 0.98 (active)
18 | CC12CC1(C)C(=O)N(c1cc(Cl)cc(Cl)c1)C2=O (centres undefined) | 1.06 ± 0.092 | 1.1 ± 0.097 | 0.96 ± 0.045 | 0.942 ± 0.085 | 1.11 ± 0.081 | 1.18 ± 0.17 | 1 (active)
19 | O=c1[nH]c2ccccc2n1CCCN1CCC(n2c(=O)[nH]c3cc(Cl)ccc32)CC1 | 0.114 ± 0.018 | 1.14 ± 0.082 | 0.973 ± 0.074 | 0.865 ± 0.026 | 1.31 ± 0.14 | 1.12 ± 0.092 | 0.981 (active)
20 | Nc1ccncc1 | 1 ± 0.24 | 1.03 ± 0.078 | 0.879 ± 0.056 | 0.514 ± 0.022 | 0.929 ± 0.11 | 0.976 ± 0.25 | 0.858 (active)
21 | CN1C(=O)C(=Cc2nc3ccccc3c(=O)n2-c2ccccc2)c2ccccc21 | 1.01 ± 0.088 | 0.867 ± 0.097 | 1.65 ± 0.63 | 1.08 ± 0.052 | 1.32 ± 0.23 | 1.29 ± 0.24 | 1.05 (active)
22 | Cc1ccc(-c2nn(-c3ccccc3)cc2C=C2C(=O)NC(=S)NC2=O)o1 | 1.03 ± 0.3 | 1.01 ± 0.11 | 0.898 ± 0.071 | 0.968 ± 0.057 | 1.27 ± 0.2 | 1.25 ± 0.13 | 1 (active)
23 | COc1ccc(CCNCc2ccc3ccccc3c2)cc1OC | 0.42 ± 0.095 | 0.762 ± 0.058 | 0.849 ± 0.08 | 0.893 ± 0.045 | 1.17 ± 0.12 | 1.24 ± 0.14 | 0.984 (active)
24 | CCN(CC)CCNC(=O)C(O)(c1ccccc1)c1ccccc1 | 0.873 ± 0.071 | 0.937 ± 0.066 | 0.964 ± 0.038 | 0.968 ± 0.076 | 0.991 ± 0.17 | 0.923 ± 0.23 | 0.998 (active)
25 | CCNc1nc(Cl)nc(NC(C)C)n1 | 1.25 ± 0.097 | 0.873 ± 0.082 | 1.01 ± 0.094 | 1.01 ± 0.032 | 1.33 ± 0.21 | 1.49 ± 0.25 | 1.03 (active)
26 | CCn1cc(C(=O)O)c(=O)c2c(N)c(F)c(N3CCNCC3)c(F)c21 | 0.952 ± 0.067 | 1.09 ± 0.068 | 0.859 ± 0.073 | 0.972 ± 0.033 | 1.47 ± 0.14 | 1.2 ± 0.2 | 0.998 (active)
27 | CN1CC(CNC(=O)OCc2ccccc2)CC2c3cccc4c3c(cn4C)CC21 (centres undefined) | 1.02 ± 0.065 | 0.966 ± 0.11 | 0.963 ± 0.08 | 0.986 ± 0.034 | 1.43 ± 0.14 | 1.2 ± 0.18 | 0.997 (active)

Reference: the supplement of paper PMC10646978
